A short description of experiment [1]: P-glycoprotein substrates identified in KB-3-1 adenocarcinoma cell line, qHTS therapeutic library screen (AID 1346986). Note: nearly all actives have a fitted effect of over 60% in size. Put shortly:
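KB-3-1 parental cells and P-gp-overexpressing KB-8-5-11 (colchicine omitted during assay) plated at 500 cells/well, dosed in dose-response, incubated 72 h at 37 degree C. CellTiter-Glo luminescence read; KB-8-5-11 also tested with tariquidar.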

Experiment [2] is described as follows: P-glycoprotein substrates identified in KB-8-5-11 adenocarcinoma cell line, qHTS therapeutic library screen (AID 1346987). For activity change, negative = cytotoxicity: series mostly up to about 44 µM; % is set by controls: 0 for no effect and ±100 for the full control effect. Note: nearly all actives have a fitted effect of over 65% in size. The method, boiled down:
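P-gp-mediated resistance screen: KB-8-5-11 cells treated 72 h with compounds in dose-response. CellTiter-Glo viability.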

Inconclusive results are not listed. Unmarked numbers belong to inactive results. Calls of active or inactive are those of the source. Calls come from the whole dose curve; as a rule, active = well fitted curve in the direction sought with a large enough effect; inconclusive = small, poorly fitted or top-dose-only effect, or another doubt; inactive = no such curve, though single readings can be large; an effect the other way counts as inactive or inconclusive.

For the compound `CC(C)CC1NC(=O)C(C)NC(=O)C(CC(C)C)OC(=O)CCCNC1=O` (stereo unspecified), the Potency result in experiment [1] and in experiment [2] was “inactive” in each case.
Take `CC1(O)CCCC2(C)C1CCC13CC(CO)C(CCC12)C3` (stereo unspecified): the Potency entry in experiment [1] and in experiment [2] was “inactive” in each case.
In the case of `CO[C@H]1O[C@@H]2O[C@]3(C)CC[C@H]4[C@H](C)CC[C@@H]([C@H]1C)[C@@]24OO3`, the Potency result in experiment [1] and in experiment [2] was “inactive” in each case.
For the compound `CC(C)(O)c1ccc2c(c1)C(O)C[C@H]1[C@](C)(C(=O)O)CCC[C@]21C` (stereo partly specified), the Potency result in experiment [1] and in experiment [2] was “inactive” throughout.
For `CC(C)c1ccc(CO)cc1O[C@@H]1O[C@H](CO)[C@@H](O)[C@H](O)[C@H]1O`, the Potency result in experiment [1] and in experiment [2] was “inactive” each time.
`O=C(CN1C(=O)C2(CCCC2)NCC1c1cc(F)cc(F)c1)Nc1ccc2c(c1)CC1(C2)C(=O)Nc2ncccc21` (stereo unspecified): the Potency result in experiment [1] and in experiment [2] was “inactive” each time.
With `CC1(C)CCCC2(C)C1C(O)C=C(CO)C2(O)CO` (stereo unspecified), the Potency entry in experiment [1] and in experiment [2] was “inactive” each time.
As to `CC(O)CO[C@@H]1O[C@H](CO)[C@@H](O)[C@H](O)[C@H]1O` (stereo partly specified), the Potency entry in experiment [1] and in experiment [2] was “inactive” throughout.
As for `CC(C)C[C@H](CC(=O)NO)C(=O)N[C@H](C(=O)N[C@@H](C)C(=O)NCCN)C(C)(C)C`, in experiment [1], the outcome is “inactive [at 9.29 µM]”. Besides, the activity change, negative = cytotoxicity in experiment [2] was 2.84% [at 9.29 µM].
Turning to `CC[C@@H](O)C[C@@H]1C(C)=C[C@@H]2CCCC[C@@H]2[C@@]1(C)C(=O)O`, the Potency entry in experiment [1] and in experiment [2] was “inactive” in each case.
For `COC1=CC(=O)CC(C)C12Oc1cc(OC)cc(O)c1C2=O` (stereo unspecified), the Potency result in experiment [1] and in experiment [2] was “inactive” in each case.
Consider `COc1cc(C(=O)O)ccc1OC1OC(CO)C(O)C(O)C1O` (stereo unspecified), for which the Potency entry in experiment [1] and in experiment [2] was “inactive” each time.
On to `C[C@@H]1O[C@@H](O[C@@H]2CO[C@@H](O[C@H]3CC[C@@]4(C)C(CC[C@]5(C)C4CC=C4[C@@H]6CC(C)(C)CC[C@]6(C(=O)O[C@@H]6O[C@H](CO)[C@@H](O)[C@H](O)[C@H]6O)CC[C@]45C)[C@]3(C)CO)[C@H](O)[C@H]2O[C@@H]2O[C@H](CO)[C@@H](O)[C@H](O)[C@H]2O)[C@H](O)[C@H](O)[C@H]1O` (stereo partly specified), for which, in experiment [1], the outcome was “inactive [at 9.29 µM]”. Moreover, the activity change, negative = cytotoxicity in experiment [2] was 4.08% [at 9.29 µM].
With `COc1ccc(C(O)C(C)OC2OC(CO)C(O)C(O)C2O)cc1` (stereo unspecified), the Potency entry in experiment [1] and in experiment [2] was “inactive” each time.
`CCOCc1cc(OC)c(-c2ccc(C[C@H](NC(=O)c3c(F)cccc3F)C(=O)O)cc2)c(OC)c1`: the Potency result in experiment [1] and in experiment [2] was “inactive” each time.
`CC(C)=CCC/C(C)=C/CO[C@@H]1O[C@H](CO)[C@@H](O)[C@H](O)[C@H]1O`: the Potency result in experiment [1] and in experiment [2] was “inactive” in each case.
For `C=C(C(=O)O)C1CCC2(C)CCCC(C)(O)C2C1` (stereo unspecified), the Potency result in experiment [1] and in experiment [2] was “inactive” throughout.
Consider `CC(=O)OC[C@H]1O[C@H](O[C@]2(CO)O[C@H](CO)[C@@H](OC(=O)/C=C/c3ccccc3)[C@@H]2O)[C@H](O)[C@@H](O)[C@@H]1O`, for which the Potency result in experiment [1] and in experiment [2] was “inactive” throughout.
With `COc1ccc(/C=C\C(=O)O)c(O[C@@H]2O[C@H](CO)[C@@H](O)[C@H](O)[C@H]2O)c1`, the Potency entry in experiment [1] and in experiment [2] was “inactive” each time.
`CC1OC(OC2C(C)OC(OC3C(OC(=O)C45CCC(C)(C)CC4C4=CCC6C7(C)CCC(OC8OC(C(=O)O)C(O)C(O)C8OC8OC(CO)C(O)C(OC9OC(C)C(O)C(O)C9O)C8O)C(C)(CO)C7CCC6(C)C4(C)CC5)OC(CO)C(O)C3O)C(O)C2O)C(O)C(O)C1O` (stereo unspecified): the outcome in experiment [1] was “inactive [at 9.29 µM]”. For the same compound, in experiment [2], the activity change, negative = cytotoxicity was 1.71% [at 9.29 µM].
With `CC(NC(=O)C(O)C(C)C)C(=O)NC1C(=O)N(C)CCc2ccccc21` (stereo unspecified), the Potency result in experiment [1] and in experiment [2] was “inactive” in each case.
Turning to `CC(=O)c1c(O)cc(O[C@@H]2O[C@H](CO)[C@@H](O)[C@H](O)[C@H]2O)cc1O`, the Potency result in experiment [1] and in experiment [2] was “inactive” in each case.
With `Nc1nc2c(ncn2[C@@H]2O[C@@H]3COP(=O)(O)O[C@H]3[C@H]2O)c(=O)[nH]1`, the Potency entry in experiment [1] and in experiment [2] was “inactive” each time.
In the case of `CC1(C)CC[C@]2(C(=O)O[C@@H]3O[C@H](CO)[C@@H](O)[C@H](O)[C@H]3O)CC[C@]3(C)C(=CCC4[C@@]5(C)C[C@@H](O)[C@H](O)[C@](C)(C=O)C5CC[C@]43C)[C@@H]2[C@@H]1O` (stereo partly specified), the Potency entry in experiment [1] and in experiment [2] was “inactive” each time.
Consider `Cc1c2cc(c(C(=O)O)c1C)OC1OC(C(O)C(O)C1O)C(O)C(O)C1OC(O2)C(O)C(O)C1O` (stereo unspecified), for which the Potency result in experiment [1] and in experiment [2] was “inactive” in each case.
On to `COc1c2c(c(CO)c3c1C(=O)OC3)OC1(C)CCC3(O)C(C)(C)OC(=O)CCC3(C)C1C2` (stereo unspecified), for which the Potency entry in experiment [1] and in experiment [2] was “inactive” each time.
For `CC#CC(=O)N1CCC[C@H]1c1nc(-c2ccc(C(=O)Nc3ccccn3)cc2)c2c(N)nccn12`, the Potency entry in experiment [1] and in experiment [2] was “inactive” in each case.
Take `OC[C@H]1O[C@@H](OCCc2ccccc2)[C@H](O[C@@H]2OC[C@](O)(CO)[C@H]2O)[C@@H](O)[C@@H]1O`: the Potency entry in experiment [1] and in experiment [2] was “inactive” in each case.

Values taken from PubChem BioAssay (NCATS).
